Assay results published in PubChem BioAssay AID1159580 (chemical genetic matrix, 2015).
Out of some 5,500 compounds screened, about 2,000 (36%) were called active. Another 18% or so got no clear call; they are omitted. Rule as the data show it: active = normalized growth mostly below about 0.91 (no sharp cut-off); inconclusive = no clear call, values can overlap the other calls; inactive = mostly above about 0.92. Some of the results follow.

Assay: chemical genetic growth profiling, strain panel (AID 1159580);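 also: tested at 20 µM; growth read once vehicle control cultures reached saturation at 30 °C; 1 = growth at the plate median or of vehicle wells; lower values mean less growth of the strain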
Conditions: growth OD

Measured: normalized growth

COC(=O)CCC(=O)O[C@H]1CCC2(C)C(CCC3C2C(=O)[C@@H](O)C2(C)C3CC3OC4(CCC(C)CO4)[C@@H](C)C32)C1 (stereo partly specified)
inactive: S. cerevisiae deletion strains, locus YAL013W, strain DEP1, active compounds read low 0.991 | S. cerevisiae deletion strains, locus YBR021W, strain FUR4, active compounds read low 1.01 | S. cerevisiae deletion strains, locus YBR229C, strain ROT2, active compounds read low 1.01 | S. cerevisiae deletion strains, locus YCL029C, strain bik1, active compounds read low 0.997 | S. cerevisiae deletion strains, locus YDL035C, strain GPR1, active compounds read low 0.993 | S. cerevisiae deletion strains, locus YDL074C, strain BRE1, active compounds read low 0.997 | S. cerevisiae deletion strains, locus YDL101C, strain DUN1, active compounds read low 1.02 | S. cerevisiae deletion strains, locus YDL134C, strain PPH21, active compounds read low 1 | S. cerevisiae deletion strains, locus YDL185W, strain tfp1, active compounds read low 0.996 | S. cerevisiae deletion strains, locus YDL192W, strain arf1, active compounds read low 1 | S. cerevisiae deletion strains, locus YDR101C, strain arx1, active compounds read low 0.997 | S. cerevisiae deletion strains, locus YDR150W, strain NUM1, active compounds read low 1 | S. cerevisiae deletion strains, locus YDR162C, strain NBP2, active compounds read low 1 | S. cerevisiae deletion strains, locus YDR318W, strain mcm21, active compounds read low 0.996 | S. cerevisiae deletion strains, locus YDR388W, active compounds read low 0.994 | S. cerevisiae deletion strains, locus YDR502C, strain sam2, active compounds read low 1 | S. cerevisiae deletion strains, locus YEL061C, strain CIN8, active compounds read low 1.01 | S. cerevisiae deletion strains, locus YER110C, active compounds read low 0.996 | S. cerevisiae deletion strains, locus YER155C, strain BEM2, active compounds read low 1.01 | S. cerevisiae deletion strains, locus YER167W, strain BCK2, active compounds read low 1.02 | S. cerevisiae deletion strains, locus YGL078C, strain dbp3, active compounds read low 0.991 | S. cerevisiae deletion strains, locus YGL086W, strain mad1, active compounds read low 1 | S. cerevisiae deletion strains, locus YGL248W, strain PDE1, active compounds read low 1 | S. cerevisiae deletion strains, locus YGR078C, strain PAC10, active compounds read low 1.02 | S. cerevisiae deletion strains, locus YGR135W, strain pre9, active compounds read low 1 | S. cerevisiae deletion strains, locus YGR229C, strain SMI1, active compounds read low 1.01 | S. cerevisiae deletion strains, locus YGR252W, strain gcn5, active compounds read low 0.963 | S. cerevisiae deletion strains, locus YHR030C, strain SLT2, active compounds read low 1.01 | S. cerevisiae deletion strains, locus YHR079C, strain IRE1 (second series), active compounds read low 0.991 | S. cerevisiae deletion strains, locus YHR094C, strain hxt1, active compounds read low 0.998 | S. cerevisiae deletion strains, locus YHR129C, strain ARP1, active compounds read low 0.999 | S. cerevisiae deletion strains, locus YHR200W, strain rpn10, active compounds read low 1 | S. cerevisiae deletion strains, locus YIL066C, strain RNR3, active compounds read low 1.01 | S. cerevisiae deletion strains, locus YIL073C, strain SPO22, active compounds read low 1 | S. cerevisiae deletion strains, locus YIL125W, strain kgd1, active compounds read low 1.01 | S. cerevisiae deletion strains, locus YIR030C, strain dcg1, active compounds read low 0.998 | S. cerevisiae deletion strains, locus YJL095W, strain BCK1, active compounds read low 0.989 | S. cerevisiae deletion strains, locus YJL134W, strain LCB3, active compounds read low 1.01 | S. cerevisiae deletion strains, locus YJL168C, strain set2, active compounds read low 0.994 | S. cerevisiae deletion strains, locus YJL187C, strain SWE1 (second series), active compounds read low 1 | S. cerevisiae deletion strains, locus YJR043C, strain POL32, active compounds read low 1 | S. cerevisiae deletion strains, locus YJR075W, strain HOC1, active compounds read low 1.02 | S. cerevisiae deletion strains, locus YKL009W, strain mrt4, active compounds read low 0.998 | S. cerevisiae deletion strains, locus YKL068W, active compounds read low 0.999 | S. cerevisiae deletion strains, locus YKL085W, strain MDH1 (second series), active compounds read low 0.996 | S. cerevisiae deletion strains, locus YKL085W, strain MDH1, active compounds read low 0.996 | S. cerevisiae deletion strains, locus YKL190W, strain CNB1, active compounds read low 1.01 | S. cerevisiae deletion strains, locus YKR001C, strain vps1, active compounds read low 0.993 | S. cerevisiae deletion strains, locus YLR039C, strain RIC1, active compounds read low 0.996 | S. cerevisiae deletion strains, locus YLR058C, strain SHM2, active compounds read low 1 | S. cerevisiae deletion strains, locus YLR102C, strain apc9, active compounds read low 0.996 | S. cerevisiae deletion strains, locus YLR262C, strain YPT6, active compounds read low 0.984 | S. cerevisiae deletion strains, locus YLR268W, strain sec22, active compounds read low 1 | S. cerevisiae deletion strains, locus YLR330W, strain CHS5, active compounds read low 1.01 | S. cerevisiae deletion strains, locus YLR342W, strain FKS1 (second series), active compounds read low 1.02 | S. cerevisiae deletion strains, locus YLR371W, strain rom2, active compounds read low 1 | S. cerevisiae deletion strains, locus YLR418C, strain cdc73, active compounds read low 0.982 | S. cerevisiae deletion strains, locus YML016C, strain PPZ1, active compounds read low 1.01 | S. cerevisiae deletion strains, locus YML032C, strain rad52, active compounds read low 1.01 | S. cerevisiae deletion strains, locus YML124C, strain tub3, active compounds read low 0.998 | S. cerevisiae deletion strains, locus YMR078C, strain ctf18, active compounds read low 0.994 | S. cerevisiae deletion strains, locus YMR223W, strain ubp8, active compounds read low 1 | S. cerevisiae deletion strains, locus YMR263W, strain SAP30, active compounds read low 1.03 | S. cerevisiae deletion strains, locus YMR307W, strain GAS1, active compounds read low 0.997 | S. cerevisiae deletion strains, locus YNL067W, strain RPL9B, active compounds read low 1.01 | S. cerevisiae deletion strains, locus YNL128W, strain TEP1, active compounds read low 1.01 | S. cerevisiae deletion strains, locus YNL153C, strain GIM3, active compounds read low 1.01 | S. cerevisiae deletion strains, locus YNL233W, strain BNI4, active compounds read low 1 | S. cerevisiae deletion strains, locus YNL250W, strain rad50, active compounds read low 0.999 | S. cerevisiae deletion strains, locus YNL271C, strain bni1, active compounds read low 0.995 | S. cerevisiae deletion strains, locus YNL298W, strain CLA4, active compounds read low 0.985 | S. cerevisiae deletion strains, locus YNL307C, strain MCK1, active compounds read low 0.997 | S. cerevisiae deletion strains, locus YNL322C, strain KRE1, active compounds read low 1.01 | S. cerevisiae deletion strains, locus YNR052C, strain pop2, active compounds read low 1 | S. cerevisiae deletion strains, locus YOL006C, strain TOP1, active compounds read low 0.943 | S. cerevisiae deletion strains, locus YOL012C, strain htz1 1.03 | S. cerevisiae deletion strains, locus YOL147C, strain pex11, active compounds read low 1 | S. cerevisiae deletion strains, locus YOR061W, strain CKA2, active compounds read low 1 | S. cerevisiae deletion strains, locus YOR069W, strain VPS5, active compounds read low 1.01 | S. cerevisiae deletion strains, locus YOR136W, strain idh2, active compounds read low 1 | S. cerevisiae deletion strains, locus YOR144C, strain elg1, active compounds read low 0.996 | S. cerevisiae deletion strains, locus YOR184W, strain ser1, active compounds read low 1.01 | S. cerevisiae deletion strains, locus YOR316C, strain cot1, active compounds read low 1 | S. cerevisiae deletion strains, locus YPL055C, strain LGE1, active compounds read low 1.03 | S. cerevisiae deletion strains, locus YPL241C, strain CIN2, active compounds read low 1 | S. cerevisiae deletion strains, locus YPR119W, strain clb2, active compounds read low 0.988 | S. cerevisiae deletion strains, locus YPR141C, strain kar3, active compounds read low 0.997 | S. cerevisiae deletion strains, locus YPR163C, strain tif3, active compounds read low 0.998 | S. cerevisiae deletion strains, locus YPR167C, strain met16, active compounds read low 1 | S. cerevisiae deletion strains, strain wtn01, active compounds read low 1 | S. cerevisiae strains, strain wild type, active compounds read low 1.04
